# Source: paper PMC4336329 (PLoS ONE, 2015)
# The campaign covered roughly 310,000 compounds. About 14,000 (4.5%) showed an effect of 50% or more. The effect is printed as a negative number. This excerpt belongs to a sample that is enriched for strong results.
# Target: human ether-à-go-go-related gene (hERG) potassium channel (human, UniProt Q12809)
# Experiment: primary screen, population patch clamp on CHO cells stably expressing hERG; higher = less effect of the substance
# 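Further: peak tail current of the secondary pulse compared with the same well before compound.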
# Sequence of human ether-à-go-go-related gene (hERG) potassium channel (Q12809 whole entry, looked up): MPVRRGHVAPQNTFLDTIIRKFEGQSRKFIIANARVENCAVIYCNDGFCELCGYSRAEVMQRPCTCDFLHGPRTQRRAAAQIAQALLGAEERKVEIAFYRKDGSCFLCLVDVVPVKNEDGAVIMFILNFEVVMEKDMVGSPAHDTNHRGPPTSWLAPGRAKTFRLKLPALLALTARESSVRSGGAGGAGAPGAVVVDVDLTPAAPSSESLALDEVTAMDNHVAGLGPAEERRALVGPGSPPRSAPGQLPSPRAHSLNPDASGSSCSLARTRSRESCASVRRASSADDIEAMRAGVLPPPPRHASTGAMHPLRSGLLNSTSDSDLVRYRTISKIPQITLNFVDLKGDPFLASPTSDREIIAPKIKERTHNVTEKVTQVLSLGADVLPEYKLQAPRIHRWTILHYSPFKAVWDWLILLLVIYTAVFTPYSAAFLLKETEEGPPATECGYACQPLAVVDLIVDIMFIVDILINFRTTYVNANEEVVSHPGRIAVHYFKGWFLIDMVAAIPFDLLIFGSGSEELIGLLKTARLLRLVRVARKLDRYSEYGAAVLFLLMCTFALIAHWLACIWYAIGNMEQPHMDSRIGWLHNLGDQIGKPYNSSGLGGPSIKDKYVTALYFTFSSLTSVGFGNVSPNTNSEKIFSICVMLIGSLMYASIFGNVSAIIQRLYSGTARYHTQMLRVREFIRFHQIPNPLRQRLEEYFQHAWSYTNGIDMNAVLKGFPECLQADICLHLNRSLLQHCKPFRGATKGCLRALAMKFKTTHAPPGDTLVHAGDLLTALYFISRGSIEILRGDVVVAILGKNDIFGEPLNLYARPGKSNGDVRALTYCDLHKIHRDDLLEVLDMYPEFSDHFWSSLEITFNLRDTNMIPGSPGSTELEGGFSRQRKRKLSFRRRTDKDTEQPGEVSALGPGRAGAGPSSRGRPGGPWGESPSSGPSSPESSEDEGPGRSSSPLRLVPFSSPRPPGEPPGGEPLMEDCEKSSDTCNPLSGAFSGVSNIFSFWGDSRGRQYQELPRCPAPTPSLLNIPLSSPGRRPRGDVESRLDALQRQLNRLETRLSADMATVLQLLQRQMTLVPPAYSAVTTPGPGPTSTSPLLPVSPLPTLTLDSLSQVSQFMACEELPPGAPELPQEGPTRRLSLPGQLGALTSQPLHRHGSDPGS
row,SMILES,"hERG current change (%, negative = inhibition) at 10uM"
1,N#C/C(=C\c1cccnc1)c1ccc([N+](=O)[O-])cc1,-56.3%
2,COc1ccc(C[C@H](N)C(=O)N[C@H]2[C@@H](O)[C@H](n3cnc4c(N(C)C)ncnc43)O[C@@H]2CO)cc1.Cl,-5.25%
3,Cc1ccc(CCN2CC(C(=O)NCCc3ccccc3)CC2=O)cc1 (stereo not drawn),-3.16%
4,CCn1c(/C=C/c2c[nH]c3ccccc23)nc2ccccc2c1=O,20.5%
5,CC1CC(OCC(O)CN2CCCCC2C)CC(C)(C)C1.Cl (stereo not drawn),-25.8%
6,CCc1cccc2c(C(=O)COC(=O)c3nccnc3N)c[nH]c12,-5.69%
7,CN(CC(=O)NCc1ccccc1)Cc1cccc(F)c1.O=C(O)C(=O)O,9.59%
8,CCN(CC)S(=O)(=O)c1cccc(C(=O)Nc2nc3cc4c(cc3s2)OCCO4)c1,0.652%
9,CN(C)CC1CCCCC1OC(=O)c1ccc(Br)cc1.Cl (stereo not drawn),-7.82%
10,COc1cc(CNCCc2ccccc2)cc(Cl)c1OCc1ccccc1.Cl,-18.7%
11,CC(=O)c1c(C)nn(CC(=O)NC2CCCN(Cc3ccc(CC(C)C)cc3)C2)c1C (stereo not drawn),-73.4%
12,C/C(=N\Nc1ccccc1)c1c(O)n(Cc2ccccc2)c(=O)[nH]c1=O,8.42%
13,N#Cc1ccc(-c2csc(NNC(=O)c3ccccc3)n2)cc1,0.0899%
14,Cc1ccc(S(=O)(=O)N2CCOCC2)cc1NC(=O)COC(=O)Cc1cccs1,-62.8%
15,O=S(=O)(Nc1nc2cc3c(cc2nc1Cl)OCCO3)c1ccccc1,-15.5%
16,COc1ccc(C2SCC(=O)N2c2c(C)n(C)n(-c3ccccc3)c2=O)cc1OC (stereo not drawn),13.6%
17,CCCc1nc2oc3cc(OC)ccc3c(=O)c2c(=O)n1CCc1ccccc1,-38.3%
18,CC1(C)Cc2c(C#N)c(NCCc3ccccc3)nc(-c3ccco3)c2CO1,12.5%
19,Cc1nc2ccccc2c(=O)n1-c1ccc(NS(=O)(=O)c2ccccc2)cc1,-26.5%
20,Cc1ccc(C(=O)N/C(=C\c2ccccc2)C(=O)NCCCn2ccnc2)cc1,-84.8%
21,O=C(OCc1ccccc1F)c1cc([N+](=O)[O-])ccc1N1CCOCC1,-47.9%
22,CC(=O)c1ccc(-c2ccc(C(=O)NCC3CCCO3)o2)cc1 (stereo not drawn),-50.5%
23,CCS(=O)(=O)Nc1cccc(C2=NN(S(C)(=O)=O)C(c3ccccc3)C2)c1 (stereo not drawn),-14.6%

row,SMILES,"hERG current change (%, negative = inhibition) at 10uM"
1,OCC1(CO)COC(CCc2ccccc2)=N1,16.1%
2,COc1ccc(S(=O)(=O)NNC(=O)c2csc(-n3nc(C)cc3C(F)(F)F)n2)cc1,19.9%
3,COc1ccccc1CN1CC(C(=O)NCCN(C)CCc2ccccc2)CCC1=O (stereo not drawn),-65.7%
4,CCCCNC(=O)NC1CCCC1,4.48%
5,COc1ccc(S(=O)(=O)N(Cc2ccccc2)c2ccccc2C(=O)O)cc1,31.8%
6,CCOC(=O)c1c(C)n(-c2ccc(OC)cc2)c2ccc(O)c(CN(C)C)c12.Cl,-74.2%
7,Cc1c(-c2ccc(/C=N/NC(=O)C(=O)Nc3ccccc3F)o2)cccc1[N+](=O)[O-],21.1%
8,CN(Cc1nc2ccc(F)cc2[nH]1)Cc1c(C(=O)N(C)C)nc2ccc(Cl)cn12,-43.3%
9,N#Cc1cc2c(nc1SCC(=O)Nc1ccc(Cl)cc1)C1CCN2CC1,-7.69%
10,CC(C)(O)C#Cc1ccc(C(=O)Nc2ccc3c(c2)OCO3)s1,22.7%
11,C(=C\c1ccccc1)/CN1CCN(Cc2nc(Cc3ccccc3)no2)CC1,-65.1%
12,CCOC(=O)N1CCN(C(=O)COc2ccc3oc4c(c3c2)CCCC4)CC1,-50.6%
13,CC1(C)CC(=O)C2=C(C1)NC(=O)CC2c1ccc(N(CCC#N)CCC#N)cc1 (stereo not drawn),17.3%
14,O=C(CCn1nc(-c2ccc(Cl)cc2)ccc1=O)N1CCN(c2ccccc2)CC1,-45.9%
15,Cc1occc1C(=O)/C(C#N)=C/c1ccc(O)c(Br)c1,6.16%
16,COCCn1c(SCC(=O)N2CCCCC2)nc2c([nH]c3ccccc32)c1=O,-20.5%
17,CC1CN(C(=O)c2ccccc2OCc2ccc(Cl)cc2Cl)CC(C)O1 (stereo not drawn),-37.7%
18,Cc1ccc(-c2nc3ccc(NS(=O)(=O)c4ccccc4)cc3[nH]2)o1,-47.3%
19,O=C(c1ccc2c(c1)OCO2)N1CCN(c2ccc(F)cc2)CC1,-30.4%
20,CCOc1ccc2nc(SCC(=O)Nc3ccc4[nH]c(=O)[nH]c4c3)[nH]c2c1,27%
21,COc1ccc(C(=O)N2CCC(N3CCN(c4ccccc4)CC3)CC2)cc1.O=C(O)C(=O)O,-57.6%
22,CCOC(=O)N1CCN(CCCc2ccccc2)CC1,-6.26%
